The source of these data is PubChem BioAssay (NCATS).

SMILES strings stand for the structures. Records with an inconclusive call do not appear. The source made the active and inactive calls. Calls come from the whole dose curve; as a rule, active = well fitted cell-killing curve with a large enough effect; inconclusive = small, poorly fitted or top-dose-only effect; inactive = no such curve, though single readings can be large or run the other way.

The nature of the first experiment: qHTS of pediatric cancer cell lines to identify multiple opportunities for drug repurposing: Primary screen for NB1643 cells (AID 1347099).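 Note: plate controls were DMSO neutral control for no effect and bortezomib positive control for full effect; nearly all actives have a fitted effect of over 50% in size.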 As to conditions: NB1643 neuroblastoma viability, CellTiter-Glo luminescence, 48 h; series mostly up to 46 µM; activity change, negative = cytotoxic: at the top concentration. The gist of the method: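 Viability was measured as metabolically active cells after 48 hours of treatment, read by CellTiter-Glo luminescence. Compounds were tested at multiple final concentrations, giving concentration-response curves.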
As to `CCNC(=O)NCc1cccc(Cl)c1`, the “activity change, negative = cytotoxic” value is -3.41% (inactive). Still for that read-out and setting: then `CCCCCCCCCCCCOCCOCCOCCOCCOCCOCCOCCOCCOCCO`, with -2.34% (inactive); and `CCN(CC)CCOC(=O)C(Cc1cccc2ccccc12)CC1CCCO1` (stereo not drawn), with -8.61% (inactive).

With `C[C@H]1[C@H]2CC[C@H]3[C@@H]4CC=C5C[C@@H](N(C)C)CC[C@]5(C)[C@H]4CC[C@]23CN1C`, the “activity change, negative = cytotoxic” value is -22.3% (inactive). Same read-out and setting: for `OC[C@H]1O[C@@H]2O[C@H]3[C@H](O)[C@@H](O)[C@@H](O[C@H]4[C@H](O)[C@@H](O)[C@@H](O[C@H]5[C@H](O)[C@@H](O)[C@@H](O[C@H]6[C@H](O)[C@@H](O)[C@@H](O[C@H]7[C@H](O)[C@@H](O)[C@@H](O[C@H]8[C@H](O)[C@@H](O)[C@@H](O[C@H]1[C@H](O)[C@H]2O)O[C@@H]8CO)O[C@@H]7CO)O[C@@H]6CO)O[C@@H]5CO)O[C@@H]4CO)O[C@@H]3CO` the value was 25.5% (inactive); for `CNCCc1ccccn1`, 10.5% (inactive); for `O=C(CCN1CCN2CCCC2C1)N1c2ccccc2Sc2ccc(Cl)cc21` (stereo not drawn), 0% [at 16.1 µM] (inactive). The same measure, in the same setting: then `CCOC(=O)c1ccc(N)cc1`, with -9.38% (inactive); and `CN(Cc1ccc(C(C)(C)C)cc1)Cc1cccc2ccccc12`, with -3.96% (inactive). Regarding `CCCCN1C[C@H](O)[C@@H](O)[C@H](O)[C@H]1CO`, the “activity change, negative = cytotoxic” value is -7.99% (inactive).

With `CCNC(=O)/C=C/c1cccc(Br)c1`, the “activity change, negative = cytotoxic” value is -1.76% (inactive). Regarding `NC(=O)c1ccccc1O`, the “activity change, negative = cytotoxic” value was 0.618% (inactive).

For the molecule `CCCCC(CC)CN1CN(CC(CC)CCCC)CC(C)(N)C1` (stereo not drawn), the “activity change, negative = cytotoxic” value was -13% (inactive).

Take `c1ccc(-c2nc[nH]c2-c2ccccc2)cc1`: the “activity change, negative = cytotoxic” value is 12% (inactive). Still for that read-out and setting: then `CC(=O)NCCCCCC(=O)O`, with 15.7% (inactive); and `O=[N+]([O-])c1cccc(S(=O)(=O)NCCNS(=O)(=O)c2cccc([N+](=O)[O-])c2)c1`, with -1.85% (inactive); and `O=c1[nH]c(=O)n([C@H]2C[C@H](O)[C@@H](CO)O2)cc1F`, with -29% (inactive). The same measure, in the same setting: for `CCCCCCCCCCC[C@@H](C[C@@H]1OC(=O)[C@H]1CCCCCC)OC(=O)[C@H](CC(C)C)NC=O` the value was -0.662% (inactive); for `COc1cc(C(=O)NCc2ccc(OCCN(C)C)cc2)cc(OC)c1OC`, -4.12% (inactive). Same read-out and setting: for `COc1cc([C@H]2Oc3cc([C@H]4Oc5cc(O)cc(O)c5C(=O)[C@@H]4O)ccc3O[C@@H]2CO)ccc1O` the value was 0% (inactive); for `C#C[C@]1(O)CC[C@H]2[C@@H]3CCC4=CC(=O)CC[C@@H]4[C@H]3CC[C@@]21CC`, 3.81% (inactive); for `CCCN(CCc1cccs1)[C@H]1CCc2c(O)cccc2C1`, 6.56% (inactive). Regarding `CCCCCCCCCCCCSCCOCCO`, the “activity change, negative = cytotoxic” value was 5.79% (inactive). On the same count and under the same terms, then `O=C1C(=O)c2ccccc2C(O)=C1C1CCC(c2ccc(Cl)cc2)CC1` (stereo not drawn), with -2% (inactive); and `CCC(C(=O)OCCOCCN(CC)CC)c1ccccc1` (stereo not drawn), with -8.78% (inactive); and `CC(CNC1CCCCC1)OC(=O)c1ccccc1` (stereo not drawn), with -5.81% (inactive).

Another experiment can be described thus: qHTS of pediatric cancer cell lines to identify multiple opportunities for drug repurposing: Primary screen for LAN-5 cells (AID 1347100).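 For activity change, negative = cytotoxic: plate controls were DMSO neutral control for no effect and bortezomib positive control for full effect.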 Note: potency is the fitted concentration of half-maximal effect. As to conditions: LAN-5 neuroblastoma viability, CellTiter-Glo luminescence, 48 h; series mostly up to 46 µM; activity change, negative = cytotoxic: at the top concentration. The gist of the method:
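Cells (500-1,000/well) in growth media were settled 5 h at 37 degrees C, then given compounds for 48 h. Viability was read as CellTiter-Glo luminescence. Primary runs used MIPE at 11 points (0.78 nM-46 µM) and NPC at 8 points (0.59 nM-46 µM); follow-ups used 11 points.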
A general note: In qHTS, concentration-response curves come from the screen itself.
On to `CCNC(=O)NCc1cccc(Cl)c1`, for which the “activity change, negative = cytotoxic” value was -2.45% (inactive).

As to `CCN(CC)CCOC(=O)C(Cc1cccc2ccccc12)CC1CCCO1` (stereo not drawn), the “activity change, negative = cytotoxic” value was -14.5% (inactive). Same read-out and setting: then `C[C@H]1[C@H]2CC[C@H]3[C@@H]4CC=C5C[C@@H](N(C)C)CC[C@]5(C)[C@H]4CC[C@]23CN1C`, with -7.21% (inactive). Same read-out and setting: then `OC[C@H]1O[C@@H]2O[C@H]3[C@H](O)[C@@H](O)[C@@H](O[C@H]4[C@H](O)[C@@H](O)[C@@H](O[C@H]5[C@H](O)[C@@H](O)[C@@H](O[C@H]6[C@H](O)[C@@H](O)[C@@H](O[C@H]7[C@H](O)[C@@H](O)[C@@H](O[C@H]8[C@H](O)[C@@H](O)[C@@H](O[C@H]1[C@H](O)[C@H]2O)O[C@@H]8CO)O[C@@H]7CO)O[C@@H]6CO)O[C@@H]5CO)O[C@@H]4CO)O[C@@H]3CO`, with 9.06% (inactive); and `CNCCc1ccccn1`, with 19.9% (inactive). Still for that read-out and setting: then `O=C(CCN1CCN2CCCC2C1)N1c2ccccc2Sc2ccc(Cl)cc21` (stereo not drawn), with -14.6% [at 16.1 µM] (inactive). Turning to `CCOC(=O)c1ccc(N)cc1`, the “activity change, negative = cytotoxic” value was 13.7% (inactive). Still for that read-out and setting: then `CN(Cc1ccc(C(C)(C)C)cc1)Cc1cccc2ccccc12`, with -20.1% (inactive); and `CCCCN1C[C@H](O)[C@@H](O)[C@H](O)[C@H]1CO`, with 6.13% (inactive). The same measure, in the same setting: for `CCN[C@@H]1C[C@H](N)[C@@H](OC2OC(CN)=CCC2N)[C@H](O)[C@H]1O[C@H]1OC[C@](C)(O)[C@H](NC)[C@H]1O` (stereo partly drawn) the value was -0.753% [at 0.597 µM] (inactive); for `CCNC(=O)/C=C/c1cccc(Br)c1`, 4.69% (inactive). On the same count and under the same terms, for `CCc1oc2ccccc2c1C(=O)c1cc(Br)c(O)c(Br)c1` the value was -9.01% (inactive); for `NC(=O)c1ccccc1O`, 23.9% (inactive). With `CN1CCc2cccc3c2[C@H]1Cc1ccc(O)c(O)c1-3`, the Potency was 11.9 µM (active). Take `CC(C)(Cc1c[nH]c2ccccc12)NCC(O)COc1ccccc1C#N` (stereo not drawn): the “activity change, negative = cytotoxic” value was -14.6% (inactive). Same read-out and setting: for `CCCCC(CC)CN1CN(CC(CC)CCCC)CC(C)(N)C1` (stereo not drawn) the value was -21% (inactive). As for `c1ccc(-c2nc[nH]c2-c2ccccc2)cc1`, the “activity change, negative = cytotoxic” value is 0.399% (inactive). On the same count and under the same terms, then `CC(=O)NCCCCCC(=O)O`, with 3.19% (inactive). Still for that read-out and setting: for `O=[N+]([O-])c1cccc(S(=O)(=O)NCCNS(=O)(=O)c2cccc([N+](=O)[O-])c2)c1` the value was 3.4% (inactive). Regarding `O=c1[nH]c(=O)n([C@H]2C[C@H](O)[C@@H](CO)O2)cc1F`, the Potency was 1.33 µM (active). In the case of `CCCCCCCCCCC[C@@H](C[C@@H]1OC(=O)[C@H]1CCCCCC)OC(=O)[C@H](CC(C)C)NC=O`, the “activity change, negative = cytotoxic” value was -13.6% (inactive). The same measure, in the same setting: then `CCC1Nc2cc(Cl)c(S(N)(=O)=O)cc2S(=O)(=O)N1` (stereo not drawn), with 15.8% (inactive); and `COc1cc(C(=O)NCc2ccc(OCCN(C)C)cc2)cc(OC)c1OC`, with -5.8% (inactive); and `COc1cc([C@H]2Oc3cc([C@H]4Oc5cc(O)cc(O)c5C(=O)[C@@H]4O)ccc3O[C@@H]2CO)ccc1O`, with 7.79% (inactive). Same read-out and setting: then `C#C[C@]1(O)CC[C@H]2[C@@H]3CCC4=CC(=O)CC[C@@H]4[C@H]3CC[C@@]21CC`, with -4% (inactive); and `CCCN(CCc1cccs1)[C@H]1CCc2c(O)cccc2C1`, with -18.5% (inactive). On the same count and under the same terms, for `O=C1C(=O)c2ccccc2C(O)=C1C1CCC(c2ccc(Cl)cc2)CC1` (stereo not drawn) the value was -13.1% (inactive). As to `N=C(N)N1CCc2ccccc2C1`, the activity change, negative = cytotoxic was -2.04% [at 4.84 µM] (inactive). Regarding `OC[C@H]1O[C@@H](Oc2ccc(O)cc2)[C@H](O)[C@@H](O)[C@@H]1O`, the “activity change, negative = cytotoxic” value is -1.49% (inactive). The same measure, in the same setting: for `CCC(C(=O)OCCOCCN(CC)CC)c1ccccc1` (stereo not drawn) the value was -6.33% (inactive); for `CC(CNC1CCCCC1)OC(=O)c1ccccc1` (stereo not drawn), 1.07% (inactive); for `CCOC(=O)Nc1ccc2c(c1)N(C(=O)CCN1CCOCC1)c1ccccc1S2`, -16.4% (inactive).
